Rows were chosen to be rich in hits. Some 4.1% of all compounds tested hit in one or more screens of this group.
CHT block = inhibits the human high affinity choline transporter. Q9GZV3. CHT-expressing cells, membrane potential dye, choline response; active compounds read low. AID 488975. B-score at 10 µM. 310,000 compounds, 0.86% hits;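 active means B-score over 3 SD under the library average, and starting fluorescence ratio not unusually high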;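 further: choline stimulus applied at its EC90 after an EC20 pre-addition; B-score computed on integrated fluorescence ratio after choline addition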
Target sequence (Q9GZV3 whole entry, looked up): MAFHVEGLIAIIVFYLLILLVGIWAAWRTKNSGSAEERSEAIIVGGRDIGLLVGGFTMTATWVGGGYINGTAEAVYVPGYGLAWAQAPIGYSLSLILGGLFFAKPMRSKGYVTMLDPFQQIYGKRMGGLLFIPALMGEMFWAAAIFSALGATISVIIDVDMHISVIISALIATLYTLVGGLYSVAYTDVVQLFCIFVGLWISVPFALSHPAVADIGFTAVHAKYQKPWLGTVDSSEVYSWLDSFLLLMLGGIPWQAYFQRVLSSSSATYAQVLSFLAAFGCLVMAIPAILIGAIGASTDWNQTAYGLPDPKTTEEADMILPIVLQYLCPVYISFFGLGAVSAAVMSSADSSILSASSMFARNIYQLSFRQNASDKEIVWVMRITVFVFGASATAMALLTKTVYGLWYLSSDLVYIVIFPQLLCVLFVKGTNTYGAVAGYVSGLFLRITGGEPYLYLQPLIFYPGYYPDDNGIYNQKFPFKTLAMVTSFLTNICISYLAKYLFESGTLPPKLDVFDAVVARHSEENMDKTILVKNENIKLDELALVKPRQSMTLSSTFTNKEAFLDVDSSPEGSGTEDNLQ
Mot1-301 SUMO = SUMOylation pathway inhibition by Mot1-301 growth rescue; S. cerevisiae Mot1-301 growth rescue, ATP luminescence, 38.5C; percent above DMSO median, 100 means doubled; growth rescue, % at 18.8 µM; 320,000 compounds, 1% hits; AID 2716;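 active means every valid replicate shows activation above 250% relative to neutral control wells; inactive means the rest, any valid replicate at or below 250%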;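 further: OY570 slx delta 5 strain wells were the positive control but not used for scaling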
MEKK2 WT-MEK5 = raises or lowers MEK5 binding to wildtype human MEKK2 PB1 domain | AID 1531 | bead flow cytometry, Alexa488-MEK5 binding to MEKK2 WT; actives lie on both sides | 290,000 compounds, 1.1% hits | Q9Y2U5 | binding response (% of control), % at 10 µM; in the data active means binding response below about 67% or above about 130%
MEKK2mut PB1 HTS = signal of MEK5 binding to mutant human MEKK2 PB1 domain; 290,000 compounds, 0.35% hits; bead flow cytometry, Alexa488-MEK5 binding to MEKK2 mutant; percent response, % at 10 µM; in the data active means percent response above about 24%, passing the limit was not always enough
CHT allo act = allosteric activators of human choline transporter CHT. 310,000 compounds, 0.49% hits. AID 488977. Q9GZV3. B-score at 10 µM. CHT-expressing cells, membrane potential dye, choline EC20; active compounds read high; LV-AA mutant CHT in HEK293 cells;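 active means initial fluorescence not abnormally high and integrated response B-score, plate-corrected, over 3 SD above library mean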
MEKK3 PB1 HTS = raises or lowers MEK5 binding to the human MEKK3 PB1 domain; binding response (% of control), % at 10 µM; bead-based flow cytometry, Alexa488-MEK5 binding to MEKK3; actives lie on both sides; 0 = blocked by unlabeled MEK5, 100 = vehicle; 290,000 compounds, 1.4% hits;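 active means binding response more than 3 SD above or below the average of its plate-row segment, actives on both sides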;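 further: Alexa488 bead fluorescence after subtracting the streptavidin-only scavenger bead signal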
MEKK2wt confirm = raises or lowers MEK5 binding to wildtype human MEKK2, retest. binding response (% of control), % at 10 µM. bead flow cytometry, Alexa488-MEK5 binding to MEKK2 WT; actives lie on both sides. 5,900 compounds, 2.4% hits. shares compounds with MEKK3 PB1 HTS; in the data active means binding response below about 16% or above about 210%; inactive means in between
MEKK2mut-MEK5 = signal of MEK5 binding to mutant human MEKK2, retest; bead flow cytometry, Alexa488-MEK5 binding to MEKK2 mutant; 5,900 compounds, 2% hits; percent response, % at 10 µM; shares compounds with MEKK3 PB1 HTS; in the data active means percent response mostly above about 71%, no sharp cut-off; inactive means mostly below about 38%;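 further: higher means compound restores mutant binding toward wildtype level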
MEKK3-MEK5 inh = MEKK3-MEK5 PB1 inhibition, single concentration confirmation; shares compounds with MEKK3 PB1 HTS; bead flow cytometry, Alexa488-MEK5 binding to MEKK3; active compounds read low; AID 1894; binding response (% of control), % at 10 µM; 5,900 compounds, 1.8% hits;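 active means binding response below 72% of control, or above a set upper limit, though filed actives all read lower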;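 further: 100% = DMSO only wells and 0% = binding blocked by excess unlabeled MEK5; lower values mean stronger disruption of MEK5 binding to MEKK3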
Starred values were filed as active, the others as inactive; i = inactive; / = no result given; [ ] = another dose, or the depositor's remark.

SMILES | CHT block | Mot1-301 SUMO | MEKK2 WT-MEK5 | MEKK2mut PB1 HTS | CHT allo act | MEKK3 PB1 HTS | MEKK2wt confirm | MEKK2mut-MEK5 | MEKK3-MEK5 inh
Cc1cc(NC(=O)C(C)SCC(=O)Nc2nc3c(F)cc(F)cc3s2)no1 (centres undefined) | / | 3 | / | / | / | / | / | / | /
Cc1ccc(C(=O)NCCN2C3=NC[C@H](C(C)C)N3C[C@H]2Cc2ccc(O)cc2)cc1Br | i | -4 | 145* | 34 | i | 105 | 100 | -6 | 82
CCOC(=O)c1ccc(NC(=O)C(=O)NCc2ccccn2)cc1 | i | 12 | 98 | -4 | i | 101 | / | / | /
CC(/C=N/NC(=O)Cn1cnc2c1c(=O)n(C)c(=O)n2C)=C\c1ccccc1 | i | 12 | 98 | 2 | i | 96 | / | / | /
CCN1CCN(Cc2ccc(NC(=O)c3cc(NC(=O)c4cc(-c5ccc(OC)cc5)n[nH]4)cc(OC)c3)cc2C(F)(F)F)CC1 | i | -22 | 167* | 167* | i | 125* | 312* | 173* | 117
CCOc1ccc(S(=O)(=O)Oc2ccc3ccccc3c2)cc1 | i | -7 | 106 | 0 | i | 148* | 98 | -7 | 101
O=C(c1ccc(Br)cc1)c1sc(N2CCOCC2)nc1-c1ccccc1 | i | 36 | 79 | -12 | i | 98 | / | / | /
CCC(C)(C)n1nnnc1CN(Cc1cc2cc(OC)ccc2[nH]c1=O)C1CCCC1 | i | -14 | 88 | -9 | i | 82*[inhibitor] | 95 | -2 | 98
O=C(COc1cccc2cccnc12)N/N=C1\SCC(=O)N1CCc1ccccc1 | i | 7 | 96 | -5 | i | 94 | / | / | /
O=CN1CCN(C(=O)COc2ccc(Cl)cc2Br)CC1 | i | 2 | 108 | 0 | i | 149* | 98 | -3 | 101
COC(=O)c1cc(NC(=O)CSc2nnc(CN3CCOCC3)n2C)ccc1Cl | i | 3 | 86 | -20 | i | 96 | / | / | /
Cc1cc(C)c(OCCCCCNCCO)c(C)c1 | i | 3 | 22*[inhibitor] | -17 | i | 12*[inhibitor] | 107 | 2 | 103
Cc1ccc(-c2noc(CN3CCOCC3)n2)cc1 | i | 40 | 110 | 14 | i | 103 | / | / | /
Cc1ccc(Cn2nc3c4cc(F)ccc4n(Cc4ccc(F)cc4)cc-3c2=O)cc1 | / | / | 99 | -2 | / | 96 | / | / | /
N#Cc1c(Nc2ccccc2)c(/C=N/N=C/c2ccccc2)c[nH]c1=O | i | 18 | 104 | 0 | i | 138* | 100 | 3 | 105
O=C(c1cccc(S(=O)(=O)N2CCN(c3ccccc3)CC2)c1)N1CCN(c2ccccc2O)CC1 | i | 239 | / | / | i | / | / | / | /
Cc1cc(C)c(S(=O)(=O)NC2CC(C)(C)NC(C)(C)C2)cc1Br | i | -12 | 113 | 6 | i | 104 | / | / | /
Cc1cc(-c2nn(-c3ccccc3F)cc2CN2CCN(c3ccncc3)CC2)c(C)s1 | i | 183 | 172* | 41 | i | 106 | 185 | 56 | 112
CCOc1ccc(NC(=O)CN(c2ccc(OC)cc2)S(=O)(=O)c2cccs2)cc1 | / | 3 | / | / | / | / | / | / | /
Cc1cc(C)c2c(CC(=O)NNC(=O)c3ccccc3)coc2c1 | i | -9 | 107 | 11 | i | 105 | / | / | /
COc1ccccc1N1CCN(S(=O)(=O)c2ccccc2F)CC1 | i | -7 | 63 | -21 | i | 45*[inhibitor] | 106 | 6 | 102
COc1ccc(N(CC(=O)N2CCN(Cc3ccccc3)CC2)S(C)(=O)=O)cc1Cl | i | -22 | 100 | -6 | i | 98 | / | / | /
COc1ccc(NC(=O)c2c3c(nc4ccccc24)CCN(Cc2ccccc2)C3)c(OC)c1 | i | 174 | 88 | -1 | i | 75*[inhibitor] | 113 | 15 | 106
CCC/C=C1/CCCOC(C(=O)NCc2ccc(S(C)(=O)=O)cc2)(C(F)(F)F)C1 (centres undefined) | i | -5 | 101 | 4 | i | 103 | / | / | /
COc1ccc2c(c1)c(CC(=O)OCC(=O)O)c(C)n2C(=O)c1ccc(Cl)cc1 | i | / | 99 | 8 | i | 117 | / | / | /
SMILES | CHT block | Mot1-301 SUMO | MEKK2 WT-MEK5 | MEKK2mut PB1 HTS | CHT allo act | MEKK3 PB1 HTS | MEKK2wt confirm | MEKK2mut-MEK5 | MEKK3-MEK5 inh
COc1ccccc1-n1cnnc1SC(C)C(=O)NCC1CCCO1 (centres undefined) | / | 9 | / | / | / | / | / | / | /
Cc1ccc(Cn2cccc2C2=NC(C)CO2)cc1 (centres undefined) | i | -25 | 114 | 5 | i | 125* | 134 | 19 | 110
Cc1cc(OCc2nc3ccccc3s2)ccc1N | i | 65 | 92 | -3 | i | 93 | / | / | /
CN(C)C1=NC[C@H](Cc2ccccc2)N1CCCC1CCCC1 | i | 15 | / | / | i | / | / | / | /
O=C(N/N=C/c1ccc(Br)cc1)c1ccccc1-n1cccc1 | i | 10 | 102 | 3 | i | 101 | / | / | /
CCOC(=O)c1c(C)n(-c2ccc(C)cc2)c2ccc(OCC(O)CN3CCN(C)CC3)cc12 (centres undefined) | / | / | 289* | 104* | / | 104 | 214* | 71* | 112
O=C(/C=C/c1ccc(Cl)cc1)Nn1c(-c2cccs2)nc2ccccc2c1=O | i | -4 | 105 | 0 | i | 131* | 103 | 4 | 105
O=C(CC(Nc1ccccc1Cl)C(=O)O)c1ccccc1 (centres undefined) | i | / | 113 | 1 | i | 130* | 99 | 2 | 103
CC(=O)OCC(=O)[C@H]1CC[C@H]2[C@@H]3CCC4=CC(=O)CC[C@]4(C)[C@H]3CC[C@]12C | i | 10 | 101 | 2 | i | 98 | / | / | /
COc1ccccc1C(c1c(N)n(C)c(=O)n(C)c1=O)C(C)[N+](=O)[O-] (centres undefined) | i | 27 | 107 | 0 | i | 105 | / | / | /
Cc1ccc(-c2cn3c(n2)CCCC3)cc1 | i | -21 | 94 | -4 | i | 97 | / | / | /
CC(=O)N1/C(=C/c2ccc(N(C)C)cc2)C(=O)c2ccccc21 | / | / | 36*[inhibitor] | -12 | / | 55 | 38 | -20 | 83
CCCCN(C)C(=O)C1CCN(Cc2cccnc2)CC1 | i | -12 | 118 | 27* | i | 112 | 96 | -5 | 102
COc1ccc(C[C@H]2CN3C(=NC[C@@H]3Cc3ccc(O)cc3)N2C[C@H](C)NC(=O)CCC2CCCCC2)cc1 | i | -12 | 141* | 17 | i | 115 | 131 | 12 | 89
O=C(Nc1ccc2nc3n(c(=O)c2c1)CCCC3)c1cccc([N+](=O)[O-])c1 | i | / | 112 | 2 | i | 139* | 101 | -5 | 99

Assay outcomes from PubChem BioAssay.
